# Results filed as inconclusive are left out. More than one record can exist for a structure, and the calls need not agree. The source made the active and inactive calls. The calls were made as follows, unless noted: active = hit-call score of the fitted dose curve at least 0.9, where 1 is the maximum; inactive = score below 0.9.
# What was measured:
# [1] = CCTE_Harrill_HTTr_Viability_DMEM_6hr: (Pilot) CCTE's 6-hour Cell Viability Assessment for the High-Throughput Transcriptomics (HTTr) Platform, in MCF-7 cells cultured in DMEM + 10% fetal bovine serum, Harrill Lab (AID 2283973)
# How it was run: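 MCF-7 cells in DMEM + 10% FBS, eight-point dilution series, 6 h exposure. Membrane integrity by propidium iodide exclusion with high-content imaging; bidirectional fit versus DMSO.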
# [2] = CCTE_Harrill_HTTr_Viability_DMEM_12hr: (Pilot) CCTE's 12-hour Cell Viability Assessment for the High-Throughput Transcriptomics (HTTr) Platform, in MCF-7 cells cultured in DMEM + 10% fetal bovine serum, Harrill Lab (AID 2283974)
# How it was run: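 MCF-7 cells in DMEM + 10% FBS exposed 12 h to an eight-point dilution series; membrane integrity scored by propidium iodide exclusion with high-content imaging, bidirectional fitting versus DMSO.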
# [3] = CCTE_Harrill_HTTr_Viability_DMEM_24hr: (Pilot) CCTE's 24-hour Cell Viability Assessment for the High-Throughput Transcriptomics (HTTr) Platform, in MCF-7 cells cultured in DMEM + 10% fetal bovine serum, Harrill Lab (AID 2283975)
# How it was run: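 MCF-7 cells in DMEM with 10% FBS exposed for 24 hours to an eight-point dilution series. Membrane integrity by propidium iodide exclusion with high content imaging; bidirectional fit against DMSO.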
# [4] = CCTE_Harrill_HTTr_Viability_PRF_DMEM_6hr: (Pilot) CCTE's 6-hour Cell Viability Assessment for the High-Throughput Transcriptomics (HTTr) Platform, in MCF-7 cells cultured phenol red-free DMEM + 10% charcoal-stripped fetal bovine serum, Harrill Lab (AID 2283976)
# How it was run: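 MCF-7 cells in phenol red-free DMEM with 10% charcoal-stripped FBS exposed 6 hours to an eight-point dilution series. Propidium iodide exclusion imaged; curves fitted bidirectionally against DMSO.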
# [5] = CCTE_Harrill_HTTr_Viability_PRF_DMEM_12hr: (Pilot) CCTE's 12-hour Cell Viability Assessment for the High-Throughput Transcriptomics (HTTr) Platform, in MCF-7 cells cultured in phenol red-free DMEM + 10% charcoal-stripped fetal bovine serum, Harrill Lab (AID 2283977)
# How it was run: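 MCF-7 cells in phenol red-free DMEM with 10% charcoal-stripped FBS exposed 12 hours to an eight-point dilution series. Viability assessed by high-content imaging of propidium iodide exclusion; bidirectional fit versus DMSO.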
# [6] = CCTE_Harrill_HTTr_Viability_PRF_DMEM_24hr: (Pilot) CCTE's 24-hour Cell Viability Assessment for the High-Throughput Transcriptomics (HTTr) Platform, in MCF-7 cells cultured in phenol red-free DMEM + 10% charcoal-stripped fetal bovine serum, Harrill Lab (AID 2283980)
# How it was run: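 MCF-7 cells in phenol red-free DMEM with 10% charcoal-stripped FBS, eight-point dilution series, 24 h exposure. Membrane integrity by propidium iodide exclusion with high content imaging; bidirectional fit vs DMSO.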
# [7] = CCTE_Harrill_HTTr_Apoptosis_DMEM_6hr: (Pilot) CCTE's 6-hour Apoptosis Assessment for the High-Throughput Transcriptomics (HTTr) Platform, in MCF-7 cells cultured in DMEM + 10% fetal bovine serum, Harrill Lab (AID 2283981)
# How it was run: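 Caspase-3/7 activation read by high content imaging with CellEvent Caspase 3/7 Green in MCF-7 cells (DMEM + 10% FBS), 6 h after dosing; eight-point dilution series. Bidirectional fitting relative to DMSO baseline.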
# [8] = CCTE_Harrill_HTTr_Apoptosis_DMEM_12hr: (Pilot) CCTE's 12-hour Apoptosis Assessment for the High-Throughput Transcriptomics (HTTr) Platform, in MCF-7 cells cultured in DMEM + 10% fetal bovine serum, Harrill Lab (AID 2283982)
# How it was run: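 MCF-7 cells in DMEM + 10% FBS, exposed 12 h to an eight-point dilution series; caspase-3/7 activation imaged with CellEvent Green. Bidirectional fit versus DMSO.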
# [9] = CCTE_Harrill_HTTr_Apoptosis_DMEM_24hr: (Pilot) CCTE's 24-hour Apoptosis Assessment for the High-Throughput Transcriptomics (HTTr) Platform, in MCF-7 cells cultured in DMEM + 10% fetal bovine serum, Harrill Lab (AID 2283983)
# How it was run: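 MCF-7 cells in DMEM + 10% FBS, eight-point dilution series, 24 h exposure. Caspase-3/7 activation imaged by high-content imaging with CellEvent Caspase 3/7 Green. Bidirectional curve fitting against DMSO baseline.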
# [10] = CCTE_Harrill_HTTr_Apoptosis_PRF_DMEM_6hr: (Pilot) CCTE's 6-hour Apoptosis Assessment for the High-Throughput Transcriptomics (HTTr) Platform, in MCF-7 cells cultured phenol red-free DMEM + 10% charcoal-stripped fetal bovine serum, Harrill Lab (AID 2283984)
# How it was run: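 MCF-7 cells in phenol red-free DMEM + 10% charcoal-stripped FBS, eight-point dilution series, 6 h exposure. Caspase-3/7 activation imaged by high-content imaging with CellEvent Caspase 3/7 Green; bidirectional fit versus DMSO baseline.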
# [11] = CCTE_Harrill_HTTr_Apoptosis_PRF_DMEM_12hr: (Pilot) CCTE's 12-hour Apoptosis Assessment for the High-Throughput Transcriptomics (HTTr) Platform, in MCF-7 cells cultured in phenol red-free DMEM + 10% charcoal-stripped fetal bovine serum, Harrill Lab (AID 2283985)
# How it was run: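 MCF-7 cells in phenol red-free DMEM with 10% charcoal-stripped FBS, eight-point dilution series, 12 h exposure. Caspase-3/7 activation imaged by high content imaging with CellEvent Green reagent; bidirectional fit vs DMSO.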
# [12] = CCTE_Harrill_HTTr_Apoptosis_PRF_DMEM_24hr: (Pilot) CCTE's 24-hour Apoptosis Assessment for the High-Throughput Transcriptomics (HTTr) Platform, in MCF-7 cells cultured in phenol red-free DMEM + 10% charcoal-stripped fetal bovine serum, Harrill Lab (AID 2283986)
# How it was run: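 MCF-7 cells in phenol red-free DMEM with 10% charcoal-stripped FBS, exposed 24 h across an eight-point dilution series. Caspase-3/7 activation imaged with CellEvent Green by high content imaging; bidirectional fitting against DMSO.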
# [13] = molecular target: Ratio of Nucleoli Translocation and Cytoplasm, AR (gene 367) (UniProt P10275); assay: UPITT_HCI_U2OS_AR_TIF2_Nucleoli_Cytoplasm_Ratio_Agonist: University of Pittsburgh U2OS Androgen Receptor-Transcriptional Intermediary Factor 2 (AR-TIF2) Agonism High Content Imaging Assay for Ratio of Nucleoli Translocation and Cytoplasm (AID 2284000; active = hit-call score of the fitted dose curve at least 0.9, where 1 is the maximum;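 also: hits raise the red nucleolar to cytoplasm ratio above vehicle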)
# How it was run: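 Read-out first: nucleolar-to-cytoplasm ratio of red (AR-RFP) signal, quantified by high-content imaging in U2OS cells co-expressing TIF2-GFP. Activity is scored as signal increase over DMSO. Single-point screening used 20 uM final (0.2% DMSO).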
# [14] = CCTE_Simmons_MITO_max_resp_rate: CCTE's HepG2 Seahorse XF Respirometric Screening Assay at Maximal Respiratory State [uncoupled], Simmons Lab (AID 2284002); conditions: actives raise or lower the signal
# How it was run: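 Maximal (FCCP-uncoupled) respiration rate in HepG2, from Seahorse kinetic OCR over 72 min at 6 min cycles. Compounds at 125 nM–100 uM final, 7 points, three biological replicates; both directions fit relative to DMSO.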
# [15] = CCTE_Simmons_MITO_inhib_resp_rate: CCTE's HepG2 Seahorse XF Respirometric Screening Assay at Inhibited Respiratory State [full ETC block], Simmons Lab (AID 2284006); conditions: actives raise or lower the signal
# How it was run: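 HepG2 oxygen consumption was measured by Seahorse XF after compound, FCCP, then rotenone/antimycin A injections. Seven concentrations from 125 nM to 100 uM (final) were tested, with 6-min kinetic reads over 72 minutes. Inhibited-state OCR was fitted bidirectionally against DMSO.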
# DIO1 (gene 1733) = assay: CCTE_GLTED_hDIO1: CCTE's human Deiodinase 1 (DIO1) Inhibition Assay, Great Lakes Toxicology and Ecology Division (GLTED) Lab (AID 2283987; active = hit-call score of the fitted dose curve at least 0.9, where 1 is the maximum;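 also: isolated human DIO1 enzyme in a cell-free setup rather than cells; enzyme activity read as free iodide liberated from substrate via Sandell-Kolthoff colorimetry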)
# How it was run: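 Inhibition read as reduced iodide release: after 3 h of human DIO1 with chemical, free iodide is quantified colorimetrically (Sandell-Kolthoff cerium/arsenic reaction). Triplicate plates, DMSO baseline.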
# THRB (gene 7068) = THRB (gene 7068) (UniProt P10828); assay: TOX21_TRB_COA_Antagonist_Followup_ratio: Tox21 Thyroid Hormone Receptor beta Antagonism through Coactivator Recruitment Follow-Up Assay, Ratio (AID 2283967; active = hit-call score of the fitted dose curve at least 0.9, where 1 is the maximum)
# How it was run: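 Test compound was incubated with 5.0 nM GST-TRβ LBD in 0.10% BSA. Then 200 nM fluorescein-SRC-2 peptide and 2 nM terbium anti-GST antibody were added. TR-FRET (520:495 nm) was measured and normalized to DMSO and T3 controls.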
# [16] = molecular target: Retinoic acid receptor RXR-alpha (Homo sapiens) (UniProt P19793); assay: TOX21_TR_RXR_BLA_Antagonist_Followup_ratio: Tox21 Thyroid Hormone Receptor beta Retinoid X Receptor alpha (RXRa) Antagonism Beta-lactamase (BLA) Follow-Up Assay, Ratio (AID 2283972; active = hit-call score of the fitted dose curve at least 0.9, where 1 is the maximum)
# How it was run: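 After 5 h attachment at 37C, HEK293T RXRa-bla cells (2,500/well, 2% charcoal-stripped FBS, no phenol red) received compounds at 11 concentrations in triplicate for 16 h. Beta-lactamase read as 460:530 nm ratio after 2 h RT substrate loading.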
# [17] = TOX21_TR_RXR_BLA_Antagonist_Followup_viability: Viability Assessment in the Tox21 Thyroid Hormone Receptor beta Retinoid X Receptor alpha (RXRa) Antagonism Beta-lactamase (BLA) Follow-Up Assay (AID 2283979; active = hit-call score of the fitted dose curve at least 0.9, where 1 is the maximum)
# How it was run: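 Follow-up compounds (11 concentrations, triplicate) were incubated 16 h at 37C/5% CO2 with HEK293T RXRa-bla cells seeded at 2,500/well in charcoal-stripped-serum medium. ATP content by CellTiter-Glo luminescence gave viability; curves fitted in both directions against DMSO.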
# [18] = molecular target: Nucleoli Translocation, AR (gene 367) (UniProt P10275); assay: UPITT_HCI_U2OS_AR_TIF2_Nucleoli_Antagonist: University of Pittsburgh U2OS Androgen Receptor-Transcriptional Intermediary Factor 2 (AR-TIF2) Antagonism High Content Imaging Assay for Nucleoli Translocation (AID 2283997; active = hit-call score of the fitted dose curve at least 0.9, where 1 is the maximum)
# How it was run: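 Measured quantity was AR-RFP fluorescence localized to nucleoli in engineered U2OS cells also bearing TIF2-GFP, acquired on automated high-content imagers. Primary testing used 20 uM compound; actives were confirmed in triplicate wells.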
# Chain of Nucleoli Translocation, AR (gene 367) (P10275 whole entry, looked up): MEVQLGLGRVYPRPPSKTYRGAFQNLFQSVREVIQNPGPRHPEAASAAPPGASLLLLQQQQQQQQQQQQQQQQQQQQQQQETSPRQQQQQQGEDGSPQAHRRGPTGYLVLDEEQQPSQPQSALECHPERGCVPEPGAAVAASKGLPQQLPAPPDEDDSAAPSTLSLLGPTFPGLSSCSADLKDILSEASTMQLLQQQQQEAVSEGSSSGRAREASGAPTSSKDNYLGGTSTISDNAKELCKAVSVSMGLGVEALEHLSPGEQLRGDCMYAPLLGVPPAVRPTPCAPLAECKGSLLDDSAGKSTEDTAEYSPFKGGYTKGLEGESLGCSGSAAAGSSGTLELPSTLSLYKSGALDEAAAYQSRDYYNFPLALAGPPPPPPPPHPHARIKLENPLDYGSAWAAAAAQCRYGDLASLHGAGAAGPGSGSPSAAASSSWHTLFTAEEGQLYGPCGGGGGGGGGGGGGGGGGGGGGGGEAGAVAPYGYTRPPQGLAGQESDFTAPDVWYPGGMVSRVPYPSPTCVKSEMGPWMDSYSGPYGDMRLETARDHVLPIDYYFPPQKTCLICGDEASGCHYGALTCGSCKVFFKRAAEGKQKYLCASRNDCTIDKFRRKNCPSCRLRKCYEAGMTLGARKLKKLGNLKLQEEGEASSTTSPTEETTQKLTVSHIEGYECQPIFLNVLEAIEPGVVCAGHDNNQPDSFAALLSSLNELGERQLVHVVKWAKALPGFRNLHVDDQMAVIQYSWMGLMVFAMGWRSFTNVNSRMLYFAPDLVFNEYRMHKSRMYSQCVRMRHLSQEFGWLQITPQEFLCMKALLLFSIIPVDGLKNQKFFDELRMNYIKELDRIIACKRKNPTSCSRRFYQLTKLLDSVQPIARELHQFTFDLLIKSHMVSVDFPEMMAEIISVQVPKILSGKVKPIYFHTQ
# Chain of Ratio of Nucleoli Translocation and Cytoplasm, AR (gene 367) (P10275 whole entry, looked up): as above
# Chain of Retinoic acid receptor RXR-alpha (Homo sapiens) (P19793 whole entry, looked up): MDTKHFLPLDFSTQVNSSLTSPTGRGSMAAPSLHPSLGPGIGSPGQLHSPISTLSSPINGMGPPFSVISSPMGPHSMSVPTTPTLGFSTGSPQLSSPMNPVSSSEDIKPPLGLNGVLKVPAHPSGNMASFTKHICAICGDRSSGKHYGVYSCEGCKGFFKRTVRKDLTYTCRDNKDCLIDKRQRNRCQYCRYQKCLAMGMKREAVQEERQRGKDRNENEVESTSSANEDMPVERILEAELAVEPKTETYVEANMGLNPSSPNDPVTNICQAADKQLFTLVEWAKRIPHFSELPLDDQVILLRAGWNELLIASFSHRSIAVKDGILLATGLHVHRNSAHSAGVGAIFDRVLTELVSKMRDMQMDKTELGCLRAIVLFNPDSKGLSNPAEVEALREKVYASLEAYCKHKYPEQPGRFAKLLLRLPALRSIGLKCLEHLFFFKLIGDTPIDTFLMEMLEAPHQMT
# Chain of THRB (gene 7068) (P10828 whole entry, looked up, the tested form may be a part): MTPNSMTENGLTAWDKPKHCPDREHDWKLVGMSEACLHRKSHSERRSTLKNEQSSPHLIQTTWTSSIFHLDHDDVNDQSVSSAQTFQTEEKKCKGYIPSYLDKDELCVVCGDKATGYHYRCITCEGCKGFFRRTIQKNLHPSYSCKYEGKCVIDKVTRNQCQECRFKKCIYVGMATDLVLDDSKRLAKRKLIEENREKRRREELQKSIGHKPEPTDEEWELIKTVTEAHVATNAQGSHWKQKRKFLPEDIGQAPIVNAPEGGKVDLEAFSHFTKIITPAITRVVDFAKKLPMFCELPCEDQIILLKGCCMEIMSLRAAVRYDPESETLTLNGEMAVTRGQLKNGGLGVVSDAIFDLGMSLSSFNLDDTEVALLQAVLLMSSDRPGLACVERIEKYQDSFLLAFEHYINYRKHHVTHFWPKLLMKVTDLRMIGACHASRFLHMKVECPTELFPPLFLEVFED
compound,measurement,setting,value
CCCC1COC(Cn2cncn2)(c2ccc(Cl)cc2Cl)O1 (stereo not drawn),outcome,[1],inactive
same,outcome,[2],inactive
same,outcome,[3],inactive
same,outcome,[4],inactive
same,outcome,[5],inactive
same,outcome,[6],inactive
same,outcome,[7],inactive
same,outcome,[8],inactive
same,outcome,[9],inactive
same,outcome,[10],inactive
same,outcome,[11],inactive
same,outcome,[12],inactive
same,AC50,[13],89.2 µM (active)
same,AC50,[14],33.7 µM (active)
same,outcome,[15],inactive
CCCN(CCC)c1c([N+](=O)[O-])cc(S(N)(=O)=O)cc1[N+](=O)[O-],AC50,DIO1 (gene 1733),166 µM (active) [middle of 7 runs]
same,AC50,[14],34 µM (active)
same,outcome,[14],inactive
same,outcome,[15],inactive
COC(=O)N(OC)c1ccccc1COc1ccn(-c2ccc(Cl)cc2)n1,outcome,THRB (gene 7068),inactive
same,AC50,[16],38.3 µM (active)
same,outcome,[1],inactive
same,outcome,[2],inactive
same,outcome,[3],inactive
same,outcome,[4],inactive
same,outcome,[5],inactive
same,AC50,[17],7.9 µM (active)
same,outcome,[6],inactive
same,outcome,[7],inactive
same,outcome,[8],inactive
same,outcome,[9],inactive
same,outcome,[10],inactive
same,outcome,[11],inactive
same,outcome,[12],inactive
same,AC50,[14],1.7 µM (active)
same,AC50,[15],1.69 µM (active)
OC(c1ccc(Cl)cc1)(c1cncnc1)c1ccccc1Cl (stereo not drawn),outcome,[14],inactive
same,outcome,[15],inactive
CC1COC(Cn2cncn2)(c2ccc(Oc3ccc(Cl)cc3)cc2Cl)O1 (stereo not drawn),AC50,[14],6.64 µM (active)
same,AC50,[15],6.05 µM (active)
CC(C)(C)c1ccc(CSc2cnn(C(C)(C)C)c(=O)c2Cl)cc1,outcome,[17],inactive
same,AC50,[14],0.655 µM (active)
same,AC50,[15],0.359 µM (active)
CON(C)C(=O)Nc1ccc(Cl)c(Cl)c1,outcome,[14],inactive
same,outcome,[15],inactive
O=C(O)COc1nc(Cl)c(Cl)cc1Cl,outcome,[14],inactive
same,outcome,[15],inactive
CCNc1nc(Cl)nc(NC(C)C)n1,outcome,[1],inactive
same,outcome,[2],inactive
same,outcome,[3],inactive
same,outcome,[4],inactive
same,outcome,[5],inactive
same,outcome,[6],inactive
same,outcome,[7],inactive
same,outcome,[8],inactive
same,outcome,[9],inactive
same,outcome,[10],inactive
same,outcome,[11],inactive
same,outcome,[12],inactive
CCCCNC(=O)OCC#CI,AC50,[14],91.7 µM (active)
same,outcome,[15],inactive
N#CC(CCc1ccc(Cl)cc1)(Cn1cncn1)c1ccccc1 (stereo not drawn),outcome,[18],inactive
same,outcome,[13],inactive
same,outcome,[14],inactive
same,outcome,[15],inactive
N#Cc1cc(Br)c(O)c(Br)c1,outcome,[18],inactive
same,outcome,[13],inactive
same,outcome,[14],inactive
same,outcome,[15],inactive
CCOC(=O)CC(SP(=S)(OC)OC)C(=O)OCC (stereo not drawn),AC50,[18],50 µM (active)
same,outcome,[13],inactive
CC(C)Oc1cc(-n2nc(C(C)(C)C)oc2=O)c(Cl)cc1Cl,outcome,[18],inactive
same,outcome,[13],inactive
same,outcome,[14],inactive
same,outcome,[15],inactive
O=C(Nc1ccccc1)Nc1ccnc(Cl)c1,outcome,[13],inactive
same,AC50,[14],50 µM (active)
same,outcome,[15],inactive
CC1=C(C(=O)Nc2ccccc2)SCCO1,outcome,[18],inactive
same,outcome,[14],inactive
same,outcome,[15],inactive
C=CCC1=C(C)[C@@H](OC(=O)[C@@H]2[C@@H](C=C(C)C)C2(C)C)CC1=O,AC50,[14],47.4 µM (active)
same,outcome,[15],inactive

# Reference: PubChem BioAssay (EPA / NIEHS)
